Measurements: PubChem BioAssay (EPA / NIEHS)
Results filed as inconclusive are left out. The source made the active and inactive calls. Rule for the calls, unless noted: active = hit-call score of the fitted dose curve at least 0.9, where 1 is the maximum; inconclusive = response in the unintended direction; inactive = score below 0.9.

Assays:
[1] = biological target: Retinoic acid receptor RXR-alpha (Homo sapiens) (UniProt P19793); experiment: ATG_RXRa_TRANS: Attagene TRANS-FACTORIAL HepG2 Assay for human Retinoid X Receptor alpha (RXRa) (AID 2283012)
Retinoic acid receptor RXR-alpha (Homo sapiens), sequence (P19793 whole entry, looked up, the tested form may be a part): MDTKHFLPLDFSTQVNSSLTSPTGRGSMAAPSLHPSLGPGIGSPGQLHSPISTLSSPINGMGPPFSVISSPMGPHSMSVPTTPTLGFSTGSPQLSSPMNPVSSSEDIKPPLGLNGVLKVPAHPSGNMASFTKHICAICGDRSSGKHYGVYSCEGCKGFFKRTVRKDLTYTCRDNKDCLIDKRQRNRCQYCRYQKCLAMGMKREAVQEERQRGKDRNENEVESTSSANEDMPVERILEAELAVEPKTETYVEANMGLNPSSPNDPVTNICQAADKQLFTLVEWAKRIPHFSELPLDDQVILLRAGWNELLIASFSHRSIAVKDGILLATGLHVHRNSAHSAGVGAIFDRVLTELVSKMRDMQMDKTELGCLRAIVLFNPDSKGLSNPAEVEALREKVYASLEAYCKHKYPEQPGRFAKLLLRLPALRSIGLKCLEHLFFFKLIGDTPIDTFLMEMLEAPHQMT
Outline: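 Transient transfection of human HepG2 with multiple GAL4-UAS reporter constructs; 24 h compound exposure; total RNA isolated, reverse-transcribed, PCR-amplified, 6-FAM labelled, HpaI-cut, resolved by capillary electrophoresis. Positive-direction fit versus DMSO.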

[2] = biological target: human RAR-related Orphan Receptor gamma (RORg), RORC (gene 6097) (UniProt P51449); experiment: ATG_RORg_TRANS: Attagene TRANS-FACTORIAL HepG2 Assay for human RAR-related Orphan Receptor gamma (RORg) (AID 2283011);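 for AC50: potency for induction of reporter transcripts above DMSO so activators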
human RAR-related Orphan Receptor gamma (RORg), RORC (gene 6097), sequence (P51449 whole entry, looked up, the tested form may be a part): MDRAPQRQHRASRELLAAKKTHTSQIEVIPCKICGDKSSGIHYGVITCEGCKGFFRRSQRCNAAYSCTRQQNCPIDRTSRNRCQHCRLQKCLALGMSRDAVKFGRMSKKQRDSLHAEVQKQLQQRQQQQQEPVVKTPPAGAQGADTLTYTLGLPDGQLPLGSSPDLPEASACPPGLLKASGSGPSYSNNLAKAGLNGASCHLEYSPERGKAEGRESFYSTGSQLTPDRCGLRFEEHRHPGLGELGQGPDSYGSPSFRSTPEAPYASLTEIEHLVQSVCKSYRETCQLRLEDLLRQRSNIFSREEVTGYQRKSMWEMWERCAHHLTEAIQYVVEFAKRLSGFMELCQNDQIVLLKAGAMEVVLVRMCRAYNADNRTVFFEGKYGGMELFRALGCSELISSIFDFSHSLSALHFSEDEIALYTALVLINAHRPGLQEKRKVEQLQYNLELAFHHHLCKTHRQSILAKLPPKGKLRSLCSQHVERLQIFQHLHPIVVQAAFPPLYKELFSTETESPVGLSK
Outline: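 Readout: reporter transcript induction (RT-PCR, fluorescent primer extension, capillary electrophoresis) after 24 h compound exposure of transiently transfected HepG2 cells carrying a RORg-Gal4 chimera and GAL4-UAS reporters; DMSO served as baseline, with increasing signal fitted.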

[3] = biological target: human Thyroid Receptor alpha (THRa1), THRA (gene 7067) (UniProt P10827); experiment: ATG_THRa1_TRANS: Attagene TRANS-FACTORIAL HepG2 Assay for human Thyroid Receptor alpha (THRa1) (AID 2283014)
human Thyroid Receptor alpha (THRa1), THRA (gene 7067), sequence (P10827 whole entry, looked up, the tested form may be a part): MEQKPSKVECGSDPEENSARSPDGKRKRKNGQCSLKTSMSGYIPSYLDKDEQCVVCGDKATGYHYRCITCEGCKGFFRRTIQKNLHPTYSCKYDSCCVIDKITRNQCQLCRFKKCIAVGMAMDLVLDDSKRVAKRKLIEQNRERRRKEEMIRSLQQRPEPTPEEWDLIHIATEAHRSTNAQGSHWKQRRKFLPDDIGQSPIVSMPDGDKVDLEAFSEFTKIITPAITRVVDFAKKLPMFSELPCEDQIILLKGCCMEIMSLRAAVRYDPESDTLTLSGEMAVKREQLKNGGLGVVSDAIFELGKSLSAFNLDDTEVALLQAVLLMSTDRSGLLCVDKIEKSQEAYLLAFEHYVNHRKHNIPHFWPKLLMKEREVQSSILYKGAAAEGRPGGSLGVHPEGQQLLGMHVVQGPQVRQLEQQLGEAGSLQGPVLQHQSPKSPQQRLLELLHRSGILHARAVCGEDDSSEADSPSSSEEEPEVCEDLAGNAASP
Outline: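 HepG2 cells transiently transfected with multiplexed GAL4-UAS reporter units for exogenous chimeric THRa1-Gal4; reporter mRNA measured 24 h after dosing by RT-PCR, 6-FAM labelling, HpaI digestion and capillary electrophoresis. Gain-of-signal fitted versus DMSO baseline.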

[4] = read-out: E-selectin (Homo sapiens) (UniProt P16581); experiment: BSK_3C_Eselectin: BioMAP Diversity Plus: 3C Assay for Eselectin Biomarker Activity (AID 2283015; active = hit-call score of the fitted dose curve at least 0.9, where 1 is the maximum; inactive = score below 0.9;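 for outcome: cell surface E-selectin protein quantified by ELISA 24 h after dosing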); settings: primary human endothelial cells (HUVEC); actives raise or lower the signal
Outline: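 Primary human umbilical vein endothelial cells (3C system) were dosed with chemical and cell-surface E-selectin measured by ELISA 24 h later. Bidirectional curve fitting used DMSO as negative control and baseline.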

[5] = read-out: Interleukin-1 alpha (IL1a), IL1A (gene 3552); experiment: BSK_BE3C_IL1a: BioMAP Diversity Plus: BE3C Assay for Interleukin-1 alpha (IL1a) Biomarker Activity (AID 2283016; active = hit-call score of the fitted dose curve at least 0.9, where 1 is the maximum; inactive = score below 0.9); settings: primary human bronchial epithelial cells; actives raise or lower the signal
Outline: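 BE3C primary human bronchial epithelium; cpd 24 h; IL-1a by ELISA; bidirectional fit vs DMSO; parallel SRB (0.1% SRB, 10% TCA fix, 560 nm) for cytotoxicity.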

[6] = read-out: Monocyte Chemoattractant Protein-1 (MCP1), CCL2 (gene 6347); experiment: BSK_3C_MCP1: BioMAP Diversity Plus: 3C Assay for Monocyte Chemoattractant Protein-1 (MCP1) Biomarker Activity (AID 2283017; active = hit-call score of the fitted dose curve at least 0.9, where 1 is the maximum; inactive = score below 0.9); settings: primary human endothelial cells (HUVEC); actives raise or lower the signal
Outline: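 Primary human umbilical vein endothelial cells (3C system) were exposed to test chemical for 24 h, after which MCP-1 was quantified by ELISA. Activity was fitted bidirectionally against DMSO as negative control and baseline.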

[7] = read-out: Monocyte Chemoattractant Protein-1 (MCP1), CCL2 (gene 6347); experiment: BSK_4H_MCP1: BioMAP Diversity Plus: 4H Assay for Monocyte Chemoattractant Protein-1 (MCP1) Biomarker Activity (AID 2283018; active = hit-call score of the fitted dose curve at least 0.9, where 1 is the maximum; inactive = score below 0.9); settings: primary human endothelial cells (HUVEC); actives raise or lower the signal
Outline: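 ELISA read-out of MCP-1 from human vascular endothelial primary cells taken at 24 hours after compound exposure. Activity was fitted in both directions relative to DMSO, which served as negative control.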

[8] = read-out: Human Leukocyte Antigen - DR isotype (HLADR), HLA-DRA (gene 3122); experiment: BSK_3C_HLADR: BioMAP Diversity Plus: 3C Assay for Human Leukocyte Antigen - DR isotype (HLADR) Biomarker Activity (AID 2283019; active = hit-call score of the fitted dose curve at least 0.9, where 1 is the maximum; inactive = score below 0.9;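 for outcome: ELISA of cell-surface HLA-DR on HUVEC 24 h after dosing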); settings: primary human endothelial cells (HUVEC); actives raise or lower the signal
Outline: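 Primary human umbilical vein endothelial cells (3C system) were dosed with compound and cell-surface HLA-DR was quantified by ELISA at 24 h. Activity was fitted bidirectionally against DMSO as negative control and baseline.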

[9] = read-out: Interleukin-8 (IL8), CXCL8 (gene 3576); experiment: BSK_3C_IL8: BioMAP Diversity Plus: 3C Assay for Interleukin-8 (IL8) Biomarker Activity (AID 2283020; active = hit-call score of the fitted dose curve at least 0.9, where 1 is the maximum; inactive = score below 0.9); settings: primary human endothelial cells (HUVEC); actives raise or lower the signal
Outline: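 ELISA read-out of IL-8 from human umbilical vein endothelium, measured 24 h after chemical dosing. Activity is expressed relative to DMSO negative control, with both increases and decreases fitted.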

[10] = biological target: human Retinoid X Receptor beta (RXRb), RXRB (gene 6257) (UniProt P28702); experiment: ATG_RXRb_TRANS: Attagene TRANS-FACTORIAL HepG2 Assay for human Retinoid X Receptor beta (RXRb) (AID 2283013)
human Retinoid X Receptor beta (RXRb), RXRB (gene 6257), sequence (P28702 whole entry, looked up, the tested form may be a part): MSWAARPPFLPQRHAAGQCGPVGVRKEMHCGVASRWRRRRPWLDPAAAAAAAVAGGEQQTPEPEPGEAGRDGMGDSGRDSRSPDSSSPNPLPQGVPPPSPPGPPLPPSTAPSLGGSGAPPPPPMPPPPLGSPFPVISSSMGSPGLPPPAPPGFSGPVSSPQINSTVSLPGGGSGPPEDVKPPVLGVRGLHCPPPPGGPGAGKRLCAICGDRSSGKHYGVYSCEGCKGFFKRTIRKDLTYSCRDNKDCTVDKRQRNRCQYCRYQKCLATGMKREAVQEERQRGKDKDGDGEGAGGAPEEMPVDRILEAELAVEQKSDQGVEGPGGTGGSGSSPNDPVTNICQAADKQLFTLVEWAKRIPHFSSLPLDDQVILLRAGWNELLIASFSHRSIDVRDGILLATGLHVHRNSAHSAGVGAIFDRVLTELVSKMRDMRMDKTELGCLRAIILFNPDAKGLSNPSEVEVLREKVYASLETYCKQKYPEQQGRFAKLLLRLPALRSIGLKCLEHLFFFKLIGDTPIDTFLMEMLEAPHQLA
Outline: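 Transfect HepG2 with GAL4-UAS multi-reporter constructs (chimeric NR-Gal4, TRANS format); dose compound 24 h; isolate RNA, RT-PCR, FAM primer extension, HpaI digest; quantify by capillary electrophoresis; positive direction vs DMSO.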

E-selectin (Homo sapiens), sequence (P16581 whole entry, looked up): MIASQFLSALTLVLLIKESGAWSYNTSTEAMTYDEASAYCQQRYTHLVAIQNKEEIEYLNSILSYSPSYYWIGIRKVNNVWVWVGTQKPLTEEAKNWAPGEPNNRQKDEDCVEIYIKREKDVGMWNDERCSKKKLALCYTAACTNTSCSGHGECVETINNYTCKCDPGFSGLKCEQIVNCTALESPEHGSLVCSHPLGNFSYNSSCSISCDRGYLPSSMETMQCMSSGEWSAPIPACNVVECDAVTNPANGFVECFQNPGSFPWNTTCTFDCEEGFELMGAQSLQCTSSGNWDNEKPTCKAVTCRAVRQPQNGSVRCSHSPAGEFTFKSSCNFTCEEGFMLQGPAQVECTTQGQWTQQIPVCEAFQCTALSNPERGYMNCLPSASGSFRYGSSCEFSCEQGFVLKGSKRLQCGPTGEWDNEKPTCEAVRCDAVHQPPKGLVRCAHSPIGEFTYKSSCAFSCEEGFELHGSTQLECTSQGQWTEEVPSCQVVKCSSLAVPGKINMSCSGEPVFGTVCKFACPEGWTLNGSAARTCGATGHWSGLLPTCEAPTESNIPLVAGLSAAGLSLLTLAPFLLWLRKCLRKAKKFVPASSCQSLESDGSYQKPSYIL

Compound: CC1=NC(C)OC1C (stereo unspecified)
- outcome [1]: inactive

Compound: O=C1CCCN1CCO
- outcome [2]: inactive
- outcome [3]: inactive
- outcome [4]: inactive
- outcome [5]: inactive
- outcome [6]: inactive
- outcome [7]: inactive
- outcome [8]: inactive
- outcome [9]: inactive

Compound: O=C1CCCC(=O)O1
- outcome [2]: inactive
- outcome [3]: inactive

Compound: O=C(C(Cl)Cl)N1CCOC12CCCCC2
- outcome [1]: inactive

Compound: CC(C)CCCC(C)CC=O (stereo unspecified)
- outcome [2]: inactive
- outcome [10]: inactive
- outcome [3]: inactive

Compound: C=CC(=O)OCC(Br)CBr (stereo unspecified)
- AC50 [2]: 176 µM (active)
- outcome [3]: inactive
- AC50 [4]: 20 µM (active)
- AC50 [5]: 20 µM (active)
- AC50 [6]: 31.8 µM (active)
- AC50 [7]: 26.6 µM (active)
- AC50 [8]: 5.44 µM (active)
- AC50 [9]: 20 µM (active)

Compound: Nc1ccc(N=Nc2ccccc2)c(N)n1
- outcome [1]: inactive
- outcome [10]: inactive

Compound: C1=Cc2ccccc2C1
- outcome [2]: inactive
- outcome [10]: inactive
- outcome [3]: inactive

Compound: NC(=O)OCC(COC(N)=O)c1ccccc1
- outcome [2]: inactive
- outcome [3]: inactive

Compound: CC(=O)c1ccc[nH]1
- outcome [2]: inactive
- outcome [10]: inactive
- outcome [3]: inactive

Compound: CCC(CC)C(=O)O
- outcome [1]: inactive

Compound: CC(C)c1ccc2c(c1)CC[C@H]1[C@](C)(CN)CCC[C@]21C
- AC50 [1]: 6.76 µM (active)

Compound: Nc1ncn([C@@H]2O[C@H](CO)[C@@H](O)[C@H]2O)c(=O)n1
- outcome [1]: inactive

Compound: O=C(/C=C/C=C/c1ccc2c(c1)OCO2)N1CCCCC1
- outcome [1]: inactive

Compound: [Cl][In]([Cl])[Cl]
- outcome [2]: inactive
- outcome [3]: inactive

Compound: C=C1[C@H]2CC[C@@H]3[C@H]2C(C)(C)CCC[C@]13C
- outcome [1]: inactive
- outcome [10]: inactive

Compound: CCOC(=O)N1CCC(=C2c3ccc(Cl)cc3CCc3cccnc32)CC1
- outcome [1]: inactive

Compound: CCOC(F)(F)C(F)(F)C(F)(F)C(F)(F)F
- outcome [1]: inactive

Compound: C=CCOc1c(Br)cc(Br)cc1Br
- outcome [2]: inactive
- AC50 [10]: 6.51 µM (active)
- outcome [3]: inactive
- AC50 [4]: 20 µM (active)
- AC50 [5]: 20 µM (active)
- AC50 [6]: 20 µM (active)
- AC50 [7]: 20 µM (active)
- AC50 [8]: 24.8 µM (active)
- outcome [9]: inactive

Compound: CC(C)c1ccc(C=O)cc1
- outcome [2]: inactive
- outcome [3]: inactive

Compound: CCOC(=O)CC(C(C)=O)C(C)=O
- outcome [1]: inactive

Compound: NC(=O)c1ccccc1O
- outcome [1]: inactive

Compound: CCCCNc1ccc(NCCCC)c2c1C(=O)c1ccccc1C2=O
- outcome [2]: inactive
- outcome [4]: inactive
- outcome [5]: inactive
- outcome [6]: inactive
- AC50 [7]: 0.00419 µM (active)
- outcome [8]: inactive
- outcome [9]: inactive

Compound: CCN(CC)c1ccc(C(=O)c2ccccc2C(=O)O)c(O)c1
- outcome [2]: inactive
- outcome [3]: inactive

Compound: CCCCCCCCCCOS(=O)(=O)O
- outcome [1]: inactive
- outcome [10]: inactive

Compound: C=CCOCC(O)CCl (stereo unspecified)
- outcome [2]: inactive
- outcome [10]: inactive
- outcome [3]: inactive
- outcome [4]: inactive
- outcome [5]: inactive
- outcome [6]: inactive
- outcome [7]: inactive
- outcome [8]: inactive
- outcome [9]: inactive

Compound: COC(=O)c1cc(Cl)ccc1[N+](=O)[O-]
- outcome [1]: inactive

Compound: COC(=O)c1sccc1S(N)(=O)=O
- outcome [2]: inactive
- outcome [3]: inactive

Compound: O=S(=O)(O)c1ccccc1C=Cc1ccc(-c2ccc(C=Cc3ccccc3S(=O)(=O)O)cc2)cc1
- outcome [2]: inactive
- outcome [3]: inactive

Compound: COCCOCCOCCOCCOC
- outcome [1]: inactive

Compound: C=COCCCC
- outcome [2]: inactive
- outcome [3]: inactive

Compound: Cc1ccc(C2OC[C@@H]3OC(c4ccc(C)cc4)O[C@H]([C@H](O)CO)[C@@H]3O2)cc1 (stereo partly specified)
- outcome [2]: inactive
- outcome [10]: inactive
- outcome [3]: inactive

Compound: FC(F)(F)C(=NOCC1OCCO1)c1ccc(Cl)cc1
- outcome [1]: inactive
- AC50 [10]: 20.4 µM (active)

Compound: N#CCc1ccc(Cl)cc1Cl
- outcome [1]: inactive
- outcome [10]: inactive

Compound: C=CCCCCCCCCC(=O)OCCCC
- outcome [1]: inactive
- AC50 [10]: 104 µM (active)

Compound: O=C(Nc1cccc(C(F)(F)F)c1)c1cc(Br)cc(Br)c1O
- outcome [1]: inactive
- outcome [10]: inactive

Compound: O=S1(=O)OC(c2ccc(O)cc2)(c2ccc(O)cc2)c2ccccc21
- outcome [1]: inactive
- outcome [10]: inactive

Compound: Cc1cccc(N(C)C(=S)Oc2ccc3ccccc3c2)c1
- outcome [1]: inactive
- AC50 [10]: 32.6 µM (active)
- outcome [3]: inactive

Compound: Cc1cnc(NC(=O)C2=C(O)c3ccccc3S(=O)(=O)N2C)s1
- outcome [1]: inactive
- outcome [10]: inactive

Compound: O=C1CC2CC1C1CCCC21 (stereo unspecified)
- outcome [1]: inactive
- outcome [10]: inactive

Compound: Cc1ccc2oc(=O)ccc2c1
- outcome [1]: inactive
- outcome [10]: inactive

Compound: O=C(c1ccccc1)C1CCC1
- outcome [1]: inactive
- outcome [10]: inactive

Compound: Cc1ccc2c(c1)C(=O)c1ccccc1C2=O
- outcome [1]: inactive
- outcome [10]: inactive

Compound: COc1ccc(-c2coc3cc(O)ccc3c2=O)cc1
- outcome [1]: inactive
- outcome [10]: inactive

Compound: COC=O
- outcome [1]: inactive
- outcome [10]: inactive

Compound: CCN(CCO)c1cccc(C)c1
- outcome [1]: inactive
- outcome [10]: inactive

Compound: CCCCC(CC)COC(=O)c1ccccc1 (stereo unspecified)
- outcome [1]: inactive
- AC50 [10]: 60.9 µM (active)

Compound: CC(C)c1ccc2c(C(C)C)cc(C(C)C)c(S(=O)(=O)O)c2c1
- outcome [1]: inactive
- AC50 [10]: 18.2 µM (active)

Compound: O=C1CCCCCCCCCCC(=O)OCCO1
- outcome [1]: inactive
- outcome [10]: inactive

Compound: O=C(O)CCCC[C@@H]1SC[C@@H]2NC(=O)N[C@@H]21
- outcome [1]: inactive
- outcome [10]: inactive

Compound: O=[N+]([O-])C1(Br)COCOC1
- outcome [1]: inactive
- outcome [10]: inactive

Compound: CC(C)(C)c1ccc(OC(=O)c2ccccc2O)cc1
- outcome [1]: inactive
- AC50 [10]: 177 µM (active)

Compound: CCc1ccc2c(c1)C(=O)c1ccccc1C2=O
- outcome [1]: inactive
- outcome [10]: inactive

Compound: CCCCCCCC/C=C\CCCCCCCC(=O)OCCO
- outcome [1]: inactive
- AC50 [10]: 17.7 µM (active)

Compound: O=C1Nc2ccccc2C1(c1ccc(O)cc1)c1ccc(O)cc1
- outcome [1]: inactive
- outcome [10]: inactive

Compound: O=CN1CCCCC1
- outcome [1]: inactive
- outcome [10]: inactive

Compound: CCC(=O)Oc1ccc(/C(CC)=C(\CC)c2ccc(OC(=O)CC)cc2)cc1
- outcome [1]: inactive
- AC50 [10]: 2.92 µM (active)

Compound: COc1cc(NC(=O)CC(C)=O)c(OC)cc1Cl
- outcome [1]: inactive
- outcome [10]: inactive

Compound: CCCCCC/C=C\CCCCCCCC(=O)O
- outcome [1]: inactive
- AC50 [10]: 77 µM (active)

Compound: O=C1c2cccc(O)c2C(=O)c2c(O)cc(CO)cc21
- outcome [1]: inactive
- outcome [10]: inactive

Compound: O=S(=O)(O)c1ccc2cc(O)c(S(=O)(=O)O)cc2c1
- outcome [1]: inactive
- outcome [10]: inactive
